These results are taken from PubChem BioAssay (NCI).

“And” between values parts separate entries of the source, which are not always exact repeats. Identical values can stand only once. About 83,000 compounds went through this panel and 20% of them were active in at least one assay; those are over-represented in the sample as a whole.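 Results are percent growth after 48 hours of single-concentration exposure. 100 means growth as in untreated cells, lower positive values show inhibition; negative values down to -100 show cell death.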 A number with no mark means an inactive call. The source made the active and inactive calls. Rule for the calls: active = growth percent below 10; inactive = the rest.

The assay relates to OVCAR-4 ovarian. Description: NCI-60 one-dose screen, 48 h (100 = growth as untreated, 0 = no growth, -100 = all killed). As to conditions: 10 µM unless noted.
Consider `NC1=CC(=O)c2cccnc2C1=O`, for which the growth is -84.5% (active).

In the case of `Cn1c(=O)c2c(nc(Nc3cc(=O)[nH]c(=O)[nH]3)n2Cc2ccccc2)n(C)c1=O`, the growth was 52.4%. Regarding `O=C(c1ccc(Nc2nccc(NCCCNc3ccnc4cc(Cl)ccc34)n2)cc1)N1CCCCC1`, the growth was 48.4%. As to `COc1c(NC=O)c2c(c([N+](=O)[O-])c1OC)C(=O)OC2`, the growth was 103%. For `COc1ccc(Cl)cc1Nc1nc(C(F)(F)F)ccc1C(=O)N/N=C/c1ccc(N(C)C)cc1`, the growth is 87.1%. Consider `CC1=C2[C@@H](CC1)[C@]1(C)O[C@@](C3CC3)(C[C@H]1OC(=O)CO)[C@H]2OC(=O)/C=C/c1ccccc1`, for which the growth was 110%. `CC/C=C\C/C=C\C[C@H](O)C/C=C1/C(=O)C=C[C@@H]1C/C=C\CCCC(=O)OC`: the growth is 28.2%. For `Cc1[nH]c(C(=O)Nc2nc3ccc(NC(=O)CCN)cc3s2)c(Cl)c1Cl`, the growth was 44.8%. In the case of `COc1cc(Cl)cc(-c2nn(C(=O)NS(=O)(=O)c3ccc(Cl)cc3)cc2-c2ccncc2)c1`, the growth is 16.5%. `C[C@@H]1O[C@@H](O[C@H]2[C@@H](OC(=O)[C@]34CCC(C)(C)C[C@H]3C3=CC[C@@H]5[C@@]6(C)C[C@H](O)[C@H](O[C@@H]7O[C@H](CO)[C@@H](O)[C@H](O)[C@H]7O)[C@@](C)(CO)[C@@H]6CC[C@@]5(C)[C@]3(C)C[C@H]4O)OC[C@@H](O)[C@@H]2O)[C@H](O)[C@H](O[C@@H]2OC[C@@H](O)[C@H](O[C@@H]3OC[C@](O)(CO)[C@H]3O[C@@H]3OC[C@@H](O)[C@H](O)[C@H]3O)[C@H]2O)[C@H]1O[C@@H]1OC[C@](O)(CO)[C@H]1O`: the growth was 42.5%. In the case of `Cc1c(O)c(O)cc2c3c(oc12)CC(c1ccc2c(c1)OCO2)CC3=O` (stereo unspecified), the growth was 89.4%. Take `COc1cc(F)c(/C=C/c2cc(/C=C/c3cc(OC)c(OC)cc3F)n(-c3cc(F)cc(F)c3)n2)cc1OC`: the growth is 49.9%. Turning to `CN1CCN(CCCN2c3ccccc3Sc3ccc(Cl)cc32)CC1`, the growth is 68.4% and 81.1%. The figure for `O=C(N=Nc1c(O)[nH]c2ccccc12)Nc1ccccc1Cl` is 71%; for `OCCN1CCN(CC/C=C2\c3ccccc3Sc3ccc(Cl)cc32)CC1` it is 71.9% and 128%. On to `COc1nc2ccc(C)cc2cc1/C=[N+](\[O-])c1ccccc1`, for which the growth was 83.7%. `O=C(CCN1CCOCC1)Nc1cccc(-n2cc(-c3ccncc3)c(-c3ccc(Cl)c(O)c3)n2)c1`: the growth was 66.5%. Turning to `CN1CCN(c2ccc(Nc3ncc(C(N)=O)c(NCCCNC(=O)C4CCC4)n3)cc2)CC1`, the growth is 73.1%. On to `CN(C)c1ccc2nc3ccc(=O)cc-3sc2c1`, for which the growth was 2.9% (active). The figure for `CC(=O)N1N=C(c2ccc(Nc3nc(Nc4ccc(F)cc4)nc(Nc4ccc(F)cc4)n3)cc2)CC1c1ccccc1` (stereo unspecified) is 95.3%. Take `C/C=C(\C)C(=O)N[C@H]1CC[C@]2(C)C3CC[C@@]4(C)C(CC[C@@H]4C(C)N(C)C)C3CCC2[C@H]1OC(C)=O` (stereo partly specified): the growth is -23.3% (active). On to `Cc1ccc(-c2nc3nc(-c4ccc(Cl)cc4)nc(N4CCCNCC4)c3o2)cc1`, for which the growth was -83.5% (active). `Nc1n[nH]c2cccc(C#Cc3cccc(NC(=O)c4ccc(N5CCOCC5)c(C(F)(F)F)c4)c3)c12`: the growth is 25.6%. `O=C1C(c2c[nH]c3ccccc23)=C(c2coc3cc(Br)ccc23)C(=O)N1O`: the growth was 115%. The figure for `Cc1cc(N2CCCCC2)nc(NCc2cc(Nc3ccnc4cc(Cl)ccc34)ccc2F)n1` is -4.79% (active); for `CC1(C)C(N)=Nc2cc(OCCCN3Cc4ccc(OCCc5cn(CC(=O)N6CCC(CCN7CCCC7)CC6)nn5)cc4C3)c(OCC3CC3)cc21` it is 94.6%; for `CS(=O)(=O)Nc1cc(-c2ccc3ncnc(Nc4ccc(F)c(Cl)c4)c3c2)cnc1Cl` it is 17.6%. As for `Cc1cnc(C(=O)NNc2nc3sc4c(c3c(=O)[nH]2)C(C)CCC4)cn1` (stereo unspecified), the growth was 22.1%.

As for `Cn1cc2c(=O)nc3c(-c4nc5ccccc5[nH]4)n[nH]n3c2n1`, the growth is 90.6%. On to `Cc1ccc(-c2nc3nc(-c4ccc(F)cc4)nc(N4CCCNCC4)c3o2)cc1`, for which the growth is -89% (active). As to `COc1ccc2c(c1)c(-c1nc(-c3c[nH]c4c(Cl)nccc34)cs1)cn2C`, the growth is 34%.
